H9c2 protect – cardioprotection against H2O2-induced cell death, primary screen, uHTS, H9c2 cells, ATPLite luminescence. H9c2 cardiomyocytes, H2O2 injury protection, 2 h. AID 588492, 2011. 0.63% of 360,000 active. protection from H2O2 cell death, % at 20 µM;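 active = compounds giving at least 50% protection of heart cells from peroxide-induced death in the single-dose screen, raw or plate-pattern-corrected value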;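 note: 0% = DMSO wells with peroxide and 100% = DMSO wells without peroxide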
PfG6PD inh – PfG6PD enzyme inhibitors, primary screen, biochemical, fluorescence intensity, uHTS. PfGluPho enzyme, NADPH resazurin-diaphorase fluorescence. inhibition, % at 20 µM. 0.78% of 350,000 active;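 active = inhibition reaching at least a set limit at 20 µM in the primary screen, cut at about 59% in these data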;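 note: 0% = DMSO wells with substrate and 100% = DMSO wells lacking glucose-6-phosphate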
CRFR2-BP ag – agonists of CRF-BP/CRF-R2 complex, primary screen, cell-based, HEK293, calcium dye fluorescence, uHTS; CRF-binding protein / CRF receptor 2 complex (human); calcium dye fluorescence (FLIPR); percent of saturating CRF peptide response; activation, % at 13.2 µM; 0.46% of 350,000 active; AID 588473, 2011;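 active = activation of at least 50%, plus an integration ratio under a set limit after plate pattern correction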;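 note: plate controls were neutral control wells without compound for no effect and CRF at EC100 for full effect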
FAS TE block – FAS thioesterase domain inhibitors, primary screen, biochemical, fluorescence intensity, uHTS; Fatty acid synthase (Homo sapiens), P49327; recombinant FAS-TE, OMFH fluorogenic substrate, fluorescence endpoint; inhibition, % at 15 µM; 0.67% of 360,000 active; AID 602261, 2012;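 active = compounds whose normalised, plate-corrected inhibition of enzyme fluorescence in the single-dose primary screen is 50% or more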;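 note: 0% = DMSO with enzyme and 100% = substrate without enzyme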
Target sequence (P49327 whole entry, looked up, the tested form may be a part): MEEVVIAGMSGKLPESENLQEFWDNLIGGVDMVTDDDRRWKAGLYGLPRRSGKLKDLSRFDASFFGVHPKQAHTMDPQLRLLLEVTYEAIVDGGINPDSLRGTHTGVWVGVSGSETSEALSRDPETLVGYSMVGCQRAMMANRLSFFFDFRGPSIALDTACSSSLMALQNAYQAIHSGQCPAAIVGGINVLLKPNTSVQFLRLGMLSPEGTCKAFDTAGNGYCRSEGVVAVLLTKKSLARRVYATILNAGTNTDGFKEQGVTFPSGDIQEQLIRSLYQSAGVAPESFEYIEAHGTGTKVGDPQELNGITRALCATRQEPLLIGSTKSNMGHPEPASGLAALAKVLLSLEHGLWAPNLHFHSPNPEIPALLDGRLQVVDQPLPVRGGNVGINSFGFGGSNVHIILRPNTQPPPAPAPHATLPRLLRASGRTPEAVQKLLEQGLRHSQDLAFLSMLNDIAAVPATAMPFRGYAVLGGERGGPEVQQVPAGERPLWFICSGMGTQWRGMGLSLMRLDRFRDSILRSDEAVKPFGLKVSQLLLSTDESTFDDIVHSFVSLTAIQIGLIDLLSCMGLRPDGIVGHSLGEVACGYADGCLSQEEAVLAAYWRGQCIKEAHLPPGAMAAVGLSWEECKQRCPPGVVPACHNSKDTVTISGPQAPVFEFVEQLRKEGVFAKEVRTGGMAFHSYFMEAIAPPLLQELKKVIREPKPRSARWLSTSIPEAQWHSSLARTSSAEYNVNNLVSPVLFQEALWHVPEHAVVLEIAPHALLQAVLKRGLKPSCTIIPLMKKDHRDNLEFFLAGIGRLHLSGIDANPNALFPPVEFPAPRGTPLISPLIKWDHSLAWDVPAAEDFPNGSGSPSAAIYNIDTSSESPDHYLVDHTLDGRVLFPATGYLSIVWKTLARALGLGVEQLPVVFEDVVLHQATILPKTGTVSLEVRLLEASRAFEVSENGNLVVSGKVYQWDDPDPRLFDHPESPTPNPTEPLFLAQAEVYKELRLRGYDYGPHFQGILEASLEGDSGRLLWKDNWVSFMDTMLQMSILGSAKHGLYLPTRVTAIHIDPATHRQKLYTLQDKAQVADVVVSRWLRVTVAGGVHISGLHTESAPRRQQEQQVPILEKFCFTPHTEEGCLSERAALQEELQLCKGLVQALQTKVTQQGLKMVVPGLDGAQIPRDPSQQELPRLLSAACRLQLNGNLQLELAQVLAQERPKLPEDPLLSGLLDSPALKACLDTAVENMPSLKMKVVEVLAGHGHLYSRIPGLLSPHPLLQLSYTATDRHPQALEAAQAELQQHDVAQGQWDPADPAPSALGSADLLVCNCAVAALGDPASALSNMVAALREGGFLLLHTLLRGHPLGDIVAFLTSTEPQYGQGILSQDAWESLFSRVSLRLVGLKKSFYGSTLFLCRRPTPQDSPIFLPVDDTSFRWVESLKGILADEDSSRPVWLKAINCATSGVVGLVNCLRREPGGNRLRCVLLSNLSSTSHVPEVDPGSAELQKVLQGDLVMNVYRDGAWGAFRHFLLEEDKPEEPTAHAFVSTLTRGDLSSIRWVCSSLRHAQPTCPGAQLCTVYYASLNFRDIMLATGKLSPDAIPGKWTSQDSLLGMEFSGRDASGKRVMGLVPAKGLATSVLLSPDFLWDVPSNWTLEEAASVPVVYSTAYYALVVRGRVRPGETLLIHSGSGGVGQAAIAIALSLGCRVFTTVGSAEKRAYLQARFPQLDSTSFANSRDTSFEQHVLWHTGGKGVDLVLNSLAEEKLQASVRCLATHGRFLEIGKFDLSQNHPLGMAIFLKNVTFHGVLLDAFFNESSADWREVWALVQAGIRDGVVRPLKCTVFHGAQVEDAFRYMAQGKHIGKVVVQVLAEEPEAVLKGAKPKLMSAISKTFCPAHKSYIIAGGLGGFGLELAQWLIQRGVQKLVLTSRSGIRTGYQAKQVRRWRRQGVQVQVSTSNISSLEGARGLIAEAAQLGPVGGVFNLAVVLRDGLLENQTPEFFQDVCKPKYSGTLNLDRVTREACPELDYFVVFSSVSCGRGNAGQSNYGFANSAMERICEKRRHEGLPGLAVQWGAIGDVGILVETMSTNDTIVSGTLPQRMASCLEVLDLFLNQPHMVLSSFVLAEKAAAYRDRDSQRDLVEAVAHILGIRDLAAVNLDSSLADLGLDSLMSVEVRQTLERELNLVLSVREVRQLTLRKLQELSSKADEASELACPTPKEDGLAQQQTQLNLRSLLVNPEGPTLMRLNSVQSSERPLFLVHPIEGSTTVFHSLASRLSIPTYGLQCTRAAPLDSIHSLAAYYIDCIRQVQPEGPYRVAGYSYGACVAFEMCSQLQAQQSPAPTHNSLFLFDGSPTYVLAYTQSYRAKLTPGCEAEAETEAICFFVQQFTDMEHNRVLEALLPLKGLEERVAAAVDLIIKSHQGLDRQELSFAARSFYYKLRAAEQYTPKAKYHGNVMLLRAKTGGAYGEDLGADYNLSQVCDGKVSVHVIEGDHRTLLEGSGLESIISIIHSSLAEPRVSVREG
CRFR2-BP antag – antagonists of CRF-BP/CRF-R2 complex, primary screen, cell-based, HEK293, calcium dye fluorescence, uHTS; CRF-induced calcium fluorescence; inhibition, % at 11.8 µM; 0.59% of 350,000 active; AID 588475, 2011;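 active = inhibition of the ligand-induced calcium signal above about 50% at the single tested concentration, limit read from the data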
aDG glyco act – activators of alpha-DG glycosylation, primary screen, uHTS, Pro5-aDG cells, AlphaScreen; alpha-DG glycosylation AlphaScreen (IIH6); 0% Pro5, 100% B10-LARGE cell signal; activation, % at 10 µM; 0.22% of 360,000 active; AID 624168, 2012;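 active = activation of at least 8% versus controls, or a plate z-score of at least 8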;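 note: Pro5 are CHO cells carrying HIG-tagged alpha-DG that lacks glycosylation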
FAS-TE conf – FAS thioesterase domain inhibitors, confirmation, biochemical, fluorescence intensity, single concentration | AID 624325, 2012 | inhibition, % at 15 µM | 45% of 2,300 active | recombinant FAS-TE, OMFH fluorogenic substrate | shares compounds with FAS TE block;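 active = compounds inhibiting the enzyme by at least 50% at 15 µM in any one of the replicates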;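 note: 0% = enzyme with DMSO only and 100% = wells lacking enzyme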
* = called active by the depositor; . = no result given. Sampled rows, rich in hits. Any-hit rate of the full collection: about 3.2%.

SMILES	H9c2 protect	PfG6PD inh	CRFR2-BP ag	FAS TE block	CRFR2-BP antag	aDG glyco act	FAS-TE conf
CC(C)OC(=O)/C(C#N)=C/c1ccc(-c2ccc(SC(F)F)cc2)o1	-9	-5	15	61*	-45	0	9
CC(C)c1ccc(NC(=O)CSc2nc(=O)n(CCN3CCOCC3)c3c2CCC3)cc1	-1	0	-1	-2	7	0	.
CC(=O)Nc1ccc2c(c1)Cc1ccc(Cl)cc1-2	-1	-6	-2	10	14	0	.
O=C1c2ccc(Cl)cc2S(=O)(=O)c2cccc(C(=O)N3CCC(Cc4ccccc4)CC3)c21	-4	3	-1	84*	4	0	27
COc1ccccc1C/C(N)=N/OC(=O)c1ccc(C)c([N+](=O)[O-])c1	-17	5	1	47	-27	0	.
COc1ccc(OC)c(-c2nc3cc4ccccc4cc3nc2-c2ccccc2)c1	-8	16	1	53*	-25	0	14
Cn1c(=O)c(C#N)c(-c2ccc(F)cc2)c2cc(C(=O)c3cc(Cl)cc(Cl)c3O)cnc21	-15	9	31	54*	53*	0	27
O=S(=O)(c1ccc(-c2csc(-c3cccnc3)n2)cc1)N1CCCCC1	5	13	1	77*	3	0	83*
COc1ccc(C2CC(c3cccs3)=NN2C(=O)CSc2nc(=O)n3ccc(C)cc3n2)cc1 (stereo unspecified)	3	1	-1	57*	-6	0	57*
O=c1oc(-c2ccccc2Br)nc2ccccc12	10	-4	0	61*	-7	0	53*
NS(=O)(=O)c1ccc(CNS(=O)(=O)c2cc(Cl)ccc2Cl)cc1	1	-7	0	-3	-7	0	.
Cc1ccc([C@@H]2CC=C(C(=O)O)[C@H](c3ccccc3)N2S(=O)(=O)c2ccc(C)cc2)cc1	-1	-10	0	-5	5	0	.
Cc1cccc(NC2=CC(=O)CC(C)(C)C2)c1C	1	-16	1	-6	-8	0	.
COc1ccc(OC)c(C=C2CCc3ccccc3C2=O)c1	7	.	.	16	.	0	.
O=C(NCCCN1CCc2ccccc2C1)Nc1ccc(Br)cc1	7	-12	10	1	-35	0	.
Cc1oc(C(C)(C)C)c(CN2CCOCC2)c1C(=O)O	22	2	2	-2	-1	0	.
O=[N+]([O-])c1cc(-c2csc(NCCc3nc4cc(C(F)(F)F)ccc4n3CCCO)n2)ccc1Cl	-12	47	-1	81*	-9	0	70*
COc1ccc2c(c1)N(C)C(=O)CC(c1ccccc1)=N2	5	-11	-1	-2	11	0	.
Cc1cc([N+](=O)[O-])nn1CCCC(=O)N1CCN(c2ccccc2)CC1	2	-10	-1	3	11	1	.
C[C@H](CO)N1C[C@H](C)[C@@H](CN(C)S(=O)(=O)c2ccc(F)cc2)Oc2c(NC(=O)Nc3ccc(C(F)(F)F)cc3)cccc2C1=O	1	34	1	50*	-7	1	47
COc1ccc(-c2cnc(C(O)c3ccc(C(C)(C)C)cc3)[nH]2)cc1 (stereo unspecified)	-2	.	.	16	.	0	.
Cc1ccccc1N(CC(=O)NCc1ccc2c(c1)OCO2)C(=O)C1CSC(=O)C1 (stereo unspecified)	2	-11	-1	69*	1	0	67*
COc1ccc(NC(=O)CN2CCC(NC(=O)c3ccc(OC)cc3)CC2)cc1	11	-1	0	0	1	0	.
O=C(NC(=S)N1CCN(C(c2ccccc2)c2ccccc2)CC1)c1ccc(S(=O)(=O)N2CCOCC2)cc1	8	-3	-1	56*	17	0	24
COc1ccccc1NC(=O)c1ccc(-n2cccn2)c([N+](=O)[O-])c1	7	22	-1	-4	16	0	.
SMILES	H9c2 protect	PfG6PD inh	CRFR2-BP ag	FAS TE block	CRFR2-BP antag	aDG glyco act	FAS-TE conf
Cc1nn(-c2ccccc2)c2nc(C(F)(F)F)[nH]c(=O)c12	-8	15	-1	-2	28	0	.
COC(=O)c1cn(NC(=O)c2ccncc2)c(=O)c2ccccc12	8	9	2	-10	6	0	.
O=[N+]([O-])c1ccc(Cn2cc(-c3cccc(C(F)(F)F)c3)nn2)cc1	-1	12	-4	55*	9	0	4
Cc1ccc(S(=O)(=O)NN=C2CCC(C(C)(C)C)CC2)cc1[N+](=O)[O-] (stereo unspecified)	1	-19	1	67*	-25	0	47*
Cc1ccccc1-n1cnc2c(sc3nc(N4CCOCC4)c4c(c32)CCCC4)c1=O	-2	5	8	66*	8	1	13
CCN1C(=O)[C@H]2[C@@H](c3ccc(C)cc3)N3C(=O)N(c4ccccc4)C(=O)[C@@]3(Cc3ccc(Cl)cc3)[C@H]2C1=O	5	17	2	63*	-9	0	32
O=C(OCCCN=C1NS(=O)(=O)c2ccccc21)c1ccc([N+](=O)[O-])cc1	9	-1	1	0	18	0	.
O=C(/C=C/c1ccc(O)cc1)c1ccccc1	-10	-3	0	1	-24	0	.
Cc1nc(/N=C(\N)NC(=O)N2c3ccccc3Sc3ccccc32)nc2ccccc12	4	31	0	68*	15	0	16
Cc1ccc(OCCn2c(NC(=O)c3ccco3)nc3ccccc32)cc1	24	0	1	14	-19	1	.
